We go through 27 molecules from the supplement of paper PMC7724964.

What all share (test): phage ELISA signal ratio (GST-PRM binding over GST background); higher = stronger binding of peptide-phage to the PRM
In general terms: An ELISA detects its analyte on a solid surface through an enzyme-linked reagent.

Experiment [1] addresses HSPA9 438-651 HSP70 (domain begin residue: 438, domain end residue: 651), P38646. The method in brief:
(§1)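 Approximately 48 individual clones from selection rounds 4 and 5 were tested by phage ELISA, and those scoring positive were sequenced. They came from five rounds of selecting an M13 phage library of randomized, cysteine-free, glycine-flanked hexadecapeptides on the gene-8 major coat protein against human peptide recognition domains fused to the C-terminus of glutathione S-transferase (GST) in 96-well plates. Each figure in the table is the ELISA signal on the GST-domain fusion relative to the signal on GST alone.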

In experiment [2] the target is KDM6A 1-520 TPR_8 (domain begin residue: 1, domain end residue: 520), O15550. Put shortly: as §1
Sequence of KDM6A 1-520 TPR_8 (domain begin residue: 1, domain end residue: 520), O15550 (O15550 whole entry): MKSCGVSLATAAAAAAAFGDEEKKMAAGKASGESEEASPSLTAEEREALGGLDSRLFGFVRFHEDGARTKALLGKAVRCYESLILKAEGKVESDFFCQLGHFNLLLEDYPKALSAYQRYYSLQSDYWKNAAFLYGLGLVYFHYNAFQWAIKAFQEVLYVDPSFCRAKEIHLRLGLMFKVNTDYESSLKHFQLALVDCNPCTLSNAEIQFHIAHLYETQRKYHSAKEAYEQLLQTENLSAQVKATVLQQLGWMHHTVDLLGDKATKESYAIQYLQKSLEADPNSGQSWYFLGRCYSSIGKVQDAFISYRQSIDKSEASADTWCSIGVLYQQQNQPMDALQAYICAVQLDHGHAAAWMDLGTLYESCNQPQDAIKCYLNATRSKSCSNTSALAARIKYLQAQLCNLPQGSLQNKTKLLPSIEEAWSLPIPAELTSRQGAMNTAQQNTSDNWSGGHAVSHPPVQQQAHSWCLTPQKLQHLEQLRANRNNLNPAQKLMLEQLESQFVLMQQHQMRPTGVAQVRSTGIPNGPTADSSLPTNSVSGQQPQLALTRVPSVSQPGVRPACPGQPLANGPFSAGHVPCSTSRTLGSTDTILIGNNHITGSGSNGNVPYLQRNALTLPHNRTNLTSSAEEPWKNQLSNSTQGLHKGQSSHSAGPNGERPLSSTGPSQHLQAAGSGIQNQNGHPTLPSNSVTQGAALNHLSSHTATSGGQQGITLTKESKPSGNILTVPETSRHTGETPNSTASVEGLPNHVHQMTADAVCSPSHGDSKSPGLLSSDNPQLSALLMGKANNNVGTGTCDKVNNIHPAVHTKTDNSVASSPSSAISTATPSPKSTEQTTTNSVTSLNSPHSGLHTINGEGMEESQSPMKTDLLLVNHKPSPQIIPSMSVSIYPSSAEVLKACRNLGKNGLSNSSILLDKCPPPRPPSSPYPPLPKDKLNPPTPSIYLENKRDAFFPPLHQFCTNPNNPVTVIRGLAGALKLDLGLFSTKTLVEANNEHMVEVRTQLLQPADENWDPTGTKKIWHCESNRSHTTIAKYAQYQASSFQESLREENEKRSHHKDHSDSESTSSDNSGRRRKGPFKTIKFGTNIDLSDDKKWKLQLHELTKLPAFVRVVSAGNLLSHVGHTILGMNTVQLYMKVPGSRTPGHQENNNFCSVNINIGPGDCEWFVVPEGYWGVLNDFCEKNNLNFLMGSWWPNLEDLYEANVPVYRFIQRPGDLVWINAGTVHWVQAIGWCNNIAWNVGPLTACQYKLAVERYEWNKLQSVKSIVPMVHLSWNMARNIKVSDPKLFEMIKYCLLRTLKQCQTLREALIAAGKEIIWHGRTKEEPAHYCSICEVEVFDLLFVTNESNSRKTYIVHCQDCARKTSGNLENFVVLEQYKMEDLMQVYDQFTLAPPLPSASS
Experiment [3] deals with KPNB1 1-876 IBN_N+Arm (domain begin residue: 1, domain end residue: 876), Q14974. The method in brief:
as §1

Experiment [4] deals with T1, LBR 1-67 LBR_tudor (domain begin residue: 1, domain end residue: 67), Q14739.
T1 chain: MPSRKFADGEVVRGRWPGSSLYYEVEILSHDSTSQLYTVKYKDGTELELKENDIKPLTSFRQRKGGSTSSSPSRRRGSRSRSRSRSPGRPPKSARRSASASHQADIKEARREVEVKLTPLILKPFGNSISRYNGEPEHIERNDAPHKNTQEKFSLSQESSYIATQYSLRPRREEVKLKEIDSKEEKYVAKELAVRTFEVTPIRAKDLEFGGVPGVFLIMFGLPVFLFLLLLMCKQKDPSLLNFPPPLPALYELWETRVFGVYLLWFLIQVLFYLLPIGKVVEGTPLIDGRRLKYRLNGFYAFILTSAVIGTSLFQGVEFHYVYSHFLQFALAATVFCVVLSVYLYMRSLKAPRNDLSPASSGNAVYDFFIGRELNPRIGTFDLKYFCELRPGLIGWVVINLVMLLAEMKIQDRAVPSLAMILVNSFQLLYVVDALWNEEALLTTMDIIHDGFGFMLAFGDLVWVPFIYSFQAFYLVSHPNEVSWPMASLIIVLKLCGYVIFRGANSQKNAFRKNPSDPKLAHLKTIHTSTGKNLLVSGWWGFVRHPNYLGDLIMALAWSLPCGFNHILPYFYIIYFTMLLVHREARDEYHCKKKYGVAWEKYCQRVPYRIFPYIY
Put shortly: as §1

Experiment [5] addresses SETD1A 2-220 RRM_1 (domain begin residue: 2, domain end residue: 220), O15047. The method in brief:
as §1

In experiment [6] the target is T2, ZGPAT 120-268 zf-CCCH+TUDOR (domain begin residue: 120, domain end residue: 268), Q8N5A5.
T2 chain: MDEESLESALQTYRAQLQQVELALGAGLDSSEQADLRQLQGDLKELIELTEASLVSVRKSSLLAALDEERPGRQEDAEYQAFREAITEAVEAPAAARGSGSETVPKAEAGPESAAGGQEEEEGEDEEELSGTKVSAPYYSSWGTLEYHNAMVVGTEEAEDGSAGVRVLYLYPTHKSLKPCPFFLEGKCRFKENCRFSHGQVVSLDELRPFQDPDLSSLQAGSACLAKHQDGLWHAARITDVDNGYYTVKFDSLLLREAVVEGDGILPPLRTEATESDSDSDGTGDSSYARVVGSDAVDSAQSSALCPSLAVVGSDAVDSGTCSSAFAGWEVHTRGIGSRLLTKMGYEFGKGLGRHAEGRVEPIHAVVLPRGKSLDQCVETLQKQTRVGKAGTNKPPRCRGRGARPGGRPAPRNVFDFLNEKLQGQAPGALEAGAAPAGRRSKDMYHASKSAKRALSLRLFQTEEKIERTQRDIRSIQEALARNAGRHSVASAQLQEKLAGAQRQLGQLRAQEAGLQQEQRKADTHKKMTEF
The method in brief:
as §1

The target of experiment [7] is T3, IRS1 157-267 IRS (domain begin residue: 157, domain end residue: 267), P35568.
T3 chain: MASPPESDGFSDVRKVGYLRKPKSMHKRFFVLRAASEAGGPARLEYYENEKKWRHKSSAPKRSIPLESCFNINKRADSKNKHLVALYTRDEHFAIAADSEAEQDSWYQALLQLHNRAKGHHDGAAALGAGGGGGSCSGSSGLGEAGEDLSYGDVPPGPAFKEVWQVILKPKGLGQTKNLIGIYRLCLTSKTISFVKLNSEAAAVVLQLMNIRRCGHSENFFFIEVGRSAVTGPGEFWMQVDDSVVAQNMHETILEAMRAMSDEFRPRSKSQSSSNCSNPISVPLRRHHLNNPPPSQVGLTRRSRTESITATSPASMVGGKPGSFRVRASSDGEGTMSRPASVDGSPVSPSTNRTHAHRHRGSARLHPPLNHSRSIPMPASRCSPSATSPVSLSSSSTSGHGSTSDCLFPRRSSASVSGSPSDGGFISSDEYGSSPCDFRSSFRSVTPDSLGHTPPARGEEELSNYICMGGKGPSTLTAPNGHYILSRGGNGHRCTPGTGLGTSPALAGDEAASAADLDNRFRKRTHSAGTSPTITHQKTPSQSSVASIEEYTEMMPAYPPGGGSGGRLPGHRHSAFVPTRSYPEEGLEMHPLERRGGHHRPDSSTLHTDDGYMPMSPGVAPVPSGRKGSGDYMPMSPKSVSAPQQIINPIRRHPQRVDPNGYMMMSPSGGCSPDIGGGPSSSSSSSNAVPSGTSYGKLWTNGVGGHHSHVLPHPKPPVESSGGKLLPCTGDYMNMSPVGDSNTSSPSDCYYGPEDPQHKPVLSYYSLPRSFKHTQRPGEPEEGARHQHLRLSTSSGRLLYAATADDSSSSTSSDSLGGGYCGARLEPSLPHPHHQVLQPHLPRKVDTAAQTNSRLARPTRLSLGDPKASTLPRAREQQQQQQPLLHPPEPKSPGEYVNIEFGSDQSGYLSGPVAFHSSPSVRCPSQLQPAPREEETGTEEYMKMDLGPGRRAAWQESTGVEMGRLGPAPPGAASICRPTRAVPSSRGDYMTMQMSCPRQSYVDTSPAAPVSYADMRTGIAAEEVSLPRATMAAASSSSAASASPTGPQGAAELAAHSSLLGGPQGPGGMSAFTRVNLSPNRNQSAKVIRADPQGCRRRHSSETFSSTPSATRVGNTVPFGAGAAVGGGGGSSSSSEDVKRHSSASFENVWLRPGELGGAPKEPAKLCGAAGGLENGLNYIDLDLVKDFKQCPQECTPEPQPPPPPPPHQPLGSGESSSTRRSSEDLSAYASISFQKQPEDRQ
Put shortly:
as §1

Experiment [8] addresses KMT2C 995-1055 PHD (domain begin residue: 995, domain end residue: 1055). The method in brief:
as §1

For experiment [9], the target named is T4, RARA 175-421 Hormone_recep (domain begin residue: 175, domain end residue: 421), P10276.
T4 chain: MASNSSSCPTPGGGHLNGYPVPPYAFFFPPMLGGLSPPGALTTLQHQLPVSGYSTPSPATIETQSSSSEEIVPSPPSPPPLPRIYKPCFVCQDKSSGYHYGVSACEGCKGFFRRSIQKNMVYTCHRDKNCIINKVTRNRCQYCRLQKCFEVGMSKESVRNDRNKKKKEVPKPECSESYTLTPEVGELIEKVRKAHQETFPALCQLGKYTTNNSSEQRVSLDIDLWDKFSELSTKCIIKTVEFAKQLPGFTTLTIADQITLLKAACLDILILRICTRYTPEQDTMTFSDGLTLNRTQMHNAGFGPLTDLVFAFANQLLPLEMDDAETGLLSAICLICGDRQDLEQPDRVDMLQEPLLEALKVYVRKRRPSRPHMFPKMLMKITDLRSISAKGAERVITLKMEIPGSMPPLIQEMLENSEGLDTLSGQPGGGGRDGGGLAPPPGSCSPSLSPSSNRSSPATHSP
Put shortly: as §1

Experiment [10] has as its target KMT2C 1055-1137 PHD (domain begin residue: 1055, domain end residue: 1137). Put shortly:
as §1

Sequence of HSPA9 438-651 HSP70 (domain begin residue: 438, domain end residue: 651), P38646 (P38646 whole entry, the tested form may be a part): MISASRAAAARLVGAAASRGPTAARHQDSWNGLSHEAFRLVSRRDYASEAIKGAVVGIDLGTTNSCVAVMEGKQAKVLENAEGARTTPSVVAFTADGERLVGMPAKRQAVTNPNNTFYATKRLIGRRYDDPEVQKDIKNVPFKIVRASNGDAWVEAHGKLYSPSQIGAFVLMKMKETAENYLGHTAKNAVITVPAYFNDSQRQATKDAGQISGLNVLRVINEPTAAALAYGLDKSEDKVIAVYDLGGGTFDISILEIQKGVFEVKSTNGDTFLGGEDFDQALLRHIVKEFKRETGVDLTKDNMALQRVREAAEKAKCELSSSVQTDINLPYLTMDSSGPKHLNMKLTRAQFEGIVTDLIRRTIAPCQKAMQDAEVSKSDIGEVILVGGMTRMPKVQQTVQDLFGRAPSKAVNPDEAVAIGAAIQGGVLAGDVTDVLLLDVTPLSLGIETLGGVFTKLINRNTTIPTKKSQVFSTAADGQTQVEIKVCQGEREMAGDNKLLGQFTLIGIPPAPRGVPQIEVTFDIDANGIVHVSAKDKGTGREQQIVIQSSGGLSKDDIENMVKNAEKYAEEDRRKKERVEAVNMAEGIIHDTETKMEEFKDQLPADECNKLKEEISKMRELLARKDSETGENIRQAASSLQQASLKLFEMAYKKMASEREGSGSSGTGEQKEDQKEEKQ
Sequence of KPNB1 1-876 IBN_N+Arm (domain begin residue: 1, domain end residue: 876), Q14974 (Q14974 whole entry): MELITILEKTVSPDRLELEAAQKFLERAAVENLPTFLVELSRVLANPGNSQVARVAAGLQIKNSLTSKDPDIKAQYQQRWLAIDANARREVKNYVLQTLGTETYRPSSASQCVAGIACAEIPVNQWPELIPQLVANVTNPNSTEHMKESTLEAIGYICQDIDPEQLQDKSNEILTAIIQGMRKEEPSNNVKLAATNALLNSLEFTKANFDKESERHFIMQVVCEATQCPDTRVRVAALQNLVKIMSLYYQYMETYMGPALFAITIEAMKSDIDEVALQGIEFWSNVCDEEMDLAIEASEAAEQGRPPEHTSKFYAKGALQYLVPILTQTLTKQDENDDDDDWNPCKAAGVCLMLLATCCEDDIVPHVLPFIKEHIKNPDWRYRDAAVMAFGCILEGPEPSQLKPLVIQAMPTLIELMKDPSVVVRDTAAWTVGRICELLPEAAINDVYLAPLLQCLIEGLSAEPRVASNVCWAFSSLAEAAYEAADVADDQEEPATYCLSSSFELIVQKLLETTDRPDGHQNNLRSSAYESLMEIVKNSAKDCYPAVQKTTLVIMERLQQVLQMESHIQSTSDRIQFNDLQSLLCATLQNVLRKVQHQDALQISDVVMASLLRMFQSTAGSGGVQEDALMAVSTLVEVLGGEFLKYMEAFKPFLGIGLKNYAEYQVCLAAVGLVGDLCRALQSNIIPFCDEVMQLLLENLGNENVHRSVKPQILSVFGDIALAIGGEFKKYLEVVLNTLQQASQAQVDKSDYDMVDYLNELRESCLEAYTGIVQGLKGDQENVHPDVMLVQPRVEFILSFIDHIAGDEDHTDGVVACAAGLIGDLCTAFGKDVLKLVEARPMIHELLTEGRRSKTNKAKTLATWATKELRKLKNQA
Sequence of SETD1A 2-220 RRM_1 (domain begin residue: 2, domain end residue: 220), O15047 (O15047 whole entry): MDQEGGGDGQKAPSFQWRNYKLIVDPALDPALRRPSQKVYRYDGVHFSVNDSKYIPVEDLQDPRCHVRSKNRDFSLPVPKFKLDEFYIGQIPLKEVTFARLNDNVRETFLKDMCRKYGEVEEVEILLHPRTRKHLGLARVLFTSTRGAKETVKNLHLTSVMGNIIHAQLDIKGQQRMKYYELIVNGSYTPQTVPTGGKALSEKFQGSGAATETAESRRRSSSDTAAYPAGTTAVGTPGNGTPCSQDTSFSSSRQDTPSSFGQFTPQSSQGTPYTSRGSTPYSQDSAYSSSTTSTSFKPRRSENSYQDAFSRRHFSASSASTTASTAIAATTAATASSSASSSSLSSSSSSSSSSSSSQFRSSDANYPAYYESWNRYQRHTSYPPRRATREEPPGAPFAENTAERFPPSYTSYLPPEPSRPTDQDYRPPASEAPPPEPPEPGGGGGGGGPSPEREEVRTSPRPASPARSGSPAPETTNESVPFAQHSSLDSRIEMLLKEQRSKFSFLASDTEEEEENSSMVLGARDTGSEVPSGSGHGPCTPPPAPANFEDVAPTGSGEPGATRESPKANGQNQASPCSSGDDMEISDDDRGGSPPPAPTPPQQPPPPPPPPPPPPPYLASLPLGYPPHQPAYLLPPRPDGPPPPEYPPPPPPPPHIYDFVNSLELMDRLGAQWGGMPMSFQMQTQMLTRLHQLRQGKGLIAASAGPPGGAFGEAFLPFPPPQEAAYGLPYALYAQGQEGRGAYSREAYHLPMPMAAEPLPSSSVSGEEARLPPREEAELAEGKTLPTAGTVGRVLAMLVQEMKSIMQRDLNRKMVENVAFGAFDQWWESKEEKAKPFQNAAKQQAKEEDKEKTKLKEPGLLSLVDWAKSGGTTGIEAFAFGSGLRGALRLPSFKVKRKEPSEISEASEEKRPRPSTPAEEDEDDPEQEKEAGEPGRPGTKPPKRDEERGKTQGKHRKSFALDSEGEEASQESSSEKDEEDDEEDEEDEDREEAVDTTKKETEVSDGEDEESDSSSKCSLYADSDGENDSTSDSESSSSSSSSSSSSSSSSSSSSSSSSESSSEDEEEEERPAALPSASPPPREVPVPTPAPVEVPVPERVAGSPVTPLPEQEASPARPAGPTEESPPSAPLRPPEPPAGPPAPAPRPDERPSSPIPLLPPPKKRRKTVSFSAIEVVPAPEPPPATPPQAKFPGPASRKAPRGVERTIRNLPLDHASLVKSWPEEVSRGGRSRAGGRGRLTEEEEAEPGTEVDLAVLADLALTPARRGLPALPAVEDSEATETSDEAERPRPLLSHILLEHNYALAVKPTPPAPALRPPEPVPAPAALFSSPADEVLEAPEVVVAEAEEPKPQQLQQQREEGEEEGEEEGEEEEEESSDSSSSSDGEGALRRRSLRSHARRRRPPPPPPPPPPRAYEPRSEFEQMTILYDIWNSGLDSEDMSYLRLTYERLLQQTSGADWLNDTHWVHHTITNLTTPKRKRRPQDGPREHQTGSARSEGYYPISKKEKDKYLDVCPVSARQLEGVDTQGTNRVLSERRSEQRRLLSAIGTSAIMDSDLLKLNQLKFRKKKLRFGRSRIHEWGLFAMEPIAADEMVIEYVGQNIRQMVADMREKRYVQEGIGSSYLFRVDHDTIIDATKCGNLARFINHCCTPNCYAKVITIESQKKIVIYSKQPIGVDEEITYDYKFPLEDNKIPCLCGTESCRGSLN

For the molecule TFSMHRDEFQMLLNMM, the “phage ELISA signal ratio” value in [1] amounted to 23.3.
Consider IYLDQWFEEISTYVPA, for which the “phage ELISA signal ratio” value in [2] worked out at 8.33.
With YFTMDHDAWHYFQLYA, in experiment [1], the “phage ELISA signal ratio” value worked out at 20.2.
On to WVETSTYPEWPAVFVF, for which the “phage ELISA signal ratio” value in experiment [3] is 16.3.
Regarding YNFIESMYTMEPMPMH, the “phage ELISA signal ratio” value in experiment [4] came out at 3.33; in experiment [5], 4.24; in experiment [6], 3.65.
As for IWTWEYNPHYEIIHDM, the “phage ELISA signal ratio” value in [7] is 18.6.
As to WSWPDLDVVQDMIVAE, the “phage ELISA signal ratio” value in experiment [2] turned out to be 5.09.
As for WENIWDDMIEQIIIPQ, the “phage ELISA signal ratio” value in [2] was 8.83.
As for SIKGIYIDDVLRLIDQ, in experiment [8], the “phage ELISA signal ratio” value worked out at 6.63.
As to TYYLDPFAWEYLQAEY, the “phage ELISA signal ratio” value in experiment [1] is 20.2.
Regarding VITMDQSQWDDVMFWL, the “phage ELISA signal ratio” value in [1] was determined as 27.3.
As to SDMNWWEEWDFFLARE, the “phage ELISA signal ratio” value in [7] was 15.
For PWPQEYTTDLTSVFWF, the “phage ELISA signal ratio” value in [3] stood at 19.7.
In the case of YGWETIWDTFPVDMPA, in experiment [4], the “phage ELISA signal ratio” value is 3.69.
Regarding WGWDDIPALQEMKPTN, in experiment [2], the “phage ELISA signal ratio” value was 7.16.
With PYDNYRVVQIPWLFSD, the “phage ELISA signal ratio” value in experiment [4] is 3.18.
Consider WQMWTPLGDLDQIYTF, for which the “phage ELISA signal ratio” value in experiment [3] was found to be 16.1.
As to WDWVVREMSFDEVFIF, the “phage ELISA signal ratio” value in experiment [3] amounted to 20.4.
For the molecule STEFFYDWGYWEQMIE, the “phage ELISA signal ratio” value is 19.8 in experiment [1] and 9.16 in experiment [9].
Turning to WIPADFQEWMELVAYD, the “phage ELISA signal ratio” value in experiment [7] came out at 22.4.
For YMMDQHAWELLMTMMA, the “phage ELISA signal ratio” value in experiment [1] was 16.4.
For DNYMESMYEAMGDPKK, in experiment [10], the “phage ELISA signal ratio” value came out at 6.88.
WISFPFSDWQGDLFTF: the “phage ELISA signal ratio” value in experiment [3] came to 10.3.
As to YMEMVWDTIQIQPPQD, in [2], the “phage ELISA signal ratio” value came to 6.38.
As to DLVDWMSATWNENPWY, in experiment [7], the “phage ELISA signal ratio” value turned out to be 20.7.
As to FHGIWVQDELRVWMMD, the “phage ELISA signal ratio” value in [4] was 8.63.
In the case of PFTAFFVMMEWVQVPK, the “phage ELISA signal ratio” value in experiment [4] was found to be 2.52.
